In the library only some 2.4% were active in any assay of this set; here they are far more common.
SmPrx2 inh: Schistosoma Mansoni Peroxiredoxins (Prx2). Schistosoma mansoni peroxiredoxin 2 (Prx2). S. mansoni Prx2 activity coupled to TGR/GSH (TGR is thioredoxin glutathione reductase), NADPH fluorescence loss, qHTS. Potency, µM. actives 0.07% (n = 65,000)
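Activity is read as the drop in NADPH fluorescence (365/450 nm), recorded every 30 sec for 8 min after H2O2 addition. Prx2 is coupled to TGR-driven NADPH oxidation through glutathione, in phosphate buffer pH 7.4.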
Anthrax LT inh: qHTS Assay for Anthrax Lethal Toxin Internalization. Cells, anthrax lethal toxin internalization, FRET ratio (460/530). Potency, µM (top dose mostly 40 µM), actives largely listed as inhibitors. actives 0.67% (n = 70,000). AID 912, 2007; also: nearly all actives have a fitted effect of over 50% in size
AmpC det inh: Promiscuous and Specific Inhibitors of AmpC Beta-Lactamase (assay with detergent); purified AmpC, nitrocefin hydrolysis with detergent; P00811; actives 0.09% (n = 71,000); AID 584, 2007; Potency, µM (series often up to 28.7 µM); active = well fitted curve in the direction sought with a large enough effect; inconclusive = small, poorly fitted or top-dose-only effect
Target sequence (P00811 whole entry, looked up): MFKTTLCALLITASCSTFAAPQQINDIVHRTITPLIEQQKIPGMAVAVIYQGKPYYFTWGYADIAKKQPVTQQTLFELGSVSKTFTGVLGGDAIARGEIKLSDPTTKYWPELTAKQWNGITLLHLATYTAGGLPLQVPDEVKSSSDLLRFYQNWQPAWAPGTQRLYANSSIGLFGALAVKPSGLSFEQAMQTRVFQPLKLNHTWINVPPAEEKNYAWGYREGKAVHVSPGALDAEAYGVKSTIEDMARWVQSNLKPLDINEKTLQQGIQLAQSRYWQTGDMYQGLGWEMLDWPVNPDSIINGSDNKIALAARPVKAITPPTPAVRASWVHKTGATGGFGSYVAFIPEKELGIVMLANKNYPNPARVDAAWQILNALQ
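E. coli AmpC (5.3 nM) in 20 mM phosphate pH 7.0 with 0.01% Triton X-100, preincubated 15 min RT with compound; nitrocefin (2 uL of 800 uM stock) hydrolysis followed by 480 nm absorbance every 20 s over 4 min.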
AmpC nodet inh: Promiscuous and Specific Inhibitors of AmpC Beta-Lactamase (assay without detergent); AID 585, 2007; Potency, µM (doses to about 28.7 µM); AmpC nitrocefin hydrolysis, absorbance 480 nm, no detergent; P00811; actives 1.8% (n = 71,000)
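Enzyme, pH 7.0 phosphate. Compound titrations were pre-incubated with AmpC for 15 min at room temperature before nitrocefin (stock 800 uM) addition; product formation was recorded at 480 nm every 20 s for 4 min.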
Large screens that a line does not name were inactive; ! = not confirmed by another sample; [ ] = another dose, or the depositor's remark. Unless noted, calls follow the shape of the full dose curve.

NC(=O)CI	SmPrx2 inh inconclusive, AmpC nodet inh 13µM
CC[C@@H]1OC(=O)[C@@H](C)[C@H](O[C@@H]2C[C@@](C)(OC)[C@@H](O)[C@H](C)O2)[C@H](C)[C@H](O[C@@H]2O[C@@H](C)C[C@@H](N(C)C)[C@H]2O)[C@@](C)(O)C[C@H](C)C(=O)[C@@H](C)[C@H](O)[C@@]1(C)O	Anthrax LT inh inconclusive
O=C(O)Cc1cc(Cl)ccc1O	none
C[C@@]12CC[C@H]3[C@@H](CC=C4C[C@H](OS(=O)(=O)O)CC[C@]43C)[C@H]1CCC2=O	Anthrax LT inh inconclusive
COc1cccc(-c2csc3nnc(SCC(=O)c4ccc(NC(C)=O)cc4)n23)c1	none
COc1ccc(NC(=O)Nc2nnc(N3CCC(C)CC3)s2)cc1OC	AmpC nodet inh 4µM[single pt active]
COc1ccc2c(CC(=O)Nc3ccc(OC)c(NS(=O)(=O)c4ccc(F)cc4)c3)coc2c1	Anthrax LT inh 10µM, AmpC nodet inh inconclusive
COc1ccc(N2C(=O)CC(Sc3ncn[nH]3)C2=O)c(OC)c1 (configuration not stated)	Anthrax LT inh 13µM (no result: SmPrx2 inh)
Cc1ccc(CNC(=O)C2CCCN(S(=O)(=O)c3cccnc3)C2)cc1 (configuration not stated)	none
CCOc1ccc(NC(=O)Cn2nnc(C(=O)NCc3ccccc3OC)c2N)cc1	Anthrax LT inh inconclusive
CCCCNC(=O)c1ccc2nc(-c3ccco3)c(-c3ccco3)nc2c1	AmpC nodet inh 4µM[single pt active]
Cn1c(=O)oc2cc(S(=O)(=O)N3CCC(C(=O)N4CCN(c5ccccc5)CC4)CC3)ccc21	none
Cc1ccc2c(c1)NC(=O)C(CC(=O)NCCCN1CCCC1)O2 (configuration not stated)	AmpC nodet inh 4µM[single pt active]
O[C@@H](c1cc(-c2ccccc2)nc2c1ccc1ccccc12)[C@@H]1CCCCN1	none
CCOC(=O)N1CCN(c2c(Nc3cc(C)[nH]n3)c(=O)c2=O)CC1	SmPrx2 inh inconclusive, AmpC nodet inh 2.5µM[single pt active]
CC1CCC(NC(=O)C2(C)CCC(=O)N2Cc2cccnc2)CC1 (configuration not stated)	AmpC nodet inh 4µM[single pt active]
Cc1nn(C)c(C)c1S(=O)(=O)N1CCCC(C(=O)NC2CCCCCC2)C1 (configuration not stated)	AmpC nodet inh 4µM[single pt active]
COC(=O)Cc1ccc(NC(=O)c2ccc(Br)o2)cc1	none
COc1ccc(OC)c(NC2c3ccccc3C(=O)N2Cc2ccc3c(c2)OCO3)c1 (configuration not stated)	Anthrax LT inh inconclusive, AmpC nodet inh 4µM[single pt active]
Cc1ccc(-n2nc(C)c3c(-c4cccs4)c(C#N)c(N)nc32)cc1	Anthrax LT inh inconclusive
O=C(O)c1cc(Cl)cc(Cc2cc(Cl)cc(C(=O)O)c2O)c1O	Anthrax LT inh inconclusive
CCOC(=O)N1CCN(c2nc(SC)nc3sc4c(c23)CC(C)(C)OC4)CC1	Anthrax LT inh inconclusive, AmpC det inh inconclusive, AmpC nodet inh inconclusive
Cn1c(=O)oc2cc(S(=O)(=O)N3CCCC(C(=O)NCCN4CCOCC4)C3)ccc21 (configuration not stated)	AmpC nodet inh 3.98µM[single pt active]
Cc1ccn2cc(C(=O)Nc3ccccc3N3CCOCC3)nc2c1	Anthrax LT inh inconclusive
O=C(CCCCCN1C(=O)C2C3C=CC(C3)C2C1=O)Nc1nccs1 (configuration not stated)	AmpC nodet inh 2µM[single pt active]
COc1ccc(NC(=O)N2c3ccccc3CC2C)cc1OC (configuration not stated)	none
O=C1CCc2cc(S(=O)(=O)NC(Cc3ccccc3)C(=O)NCC3CCCO3)ccc2N1 (configuration not stated)	AmpC nodet inh 4µM[single pt active]
CC(C)C(NS(=O)(=O)c1ccc2c(c1)oc(=O)n2C)C(=O)N1CCN(c2ccccc2F)CC1 (configuration not stated)	Anthrax LT inh inconclusive, AmpC nodet inh 4µM[single pt active]
COc1cccc(-c2cc(N)nn2C(=O)Nc2ccc(Cl)cc2)c1	Anthrax LT inh inconclusive, AmpC nodet inh 4µM[single pt active]
O=C(C1CCN(S(=O)(=O)c2cccc3cccnc23)CC1)N1CC=C(c2ccccc2)CC1	Anthrax LT inh 12.6µM
COc1cc2c(C)nc3onc(-c4ccccc4)c3c2cc1OC	Anthrax LT inh 1µM
O=C(C1CCN(S(=O)(=O)c2cccc3cccnc23)CC1)N1CCCC1	none
O=C(/C=C/N1CCOCC1)c1ccc(-c2ccccc2)cc1	Anthrax LT inh inconclusive, AmpC nodet inh 13µM (no result: SmPrx2 inh)
O=c1[nH]c(=O)n([C@H]2C[C@H](O)[C@H](CO)O2)cc1/C=C\Br	none
CC1CCN(Cc2ccc(NC(=O)CC3Oc4ccccc4NC3=O)cc2)CC1 (configuration not stated)	AmpC nodet inh 4µM[single pt active]
O=C(CC1Oc2ccccc2NC1=O)NC1CC1 (configuration not stated)	none
CCOc1ccccc1/C=C(\C#N)C(N)=O	none
CC1(C(=O)NC2CCCC2)CCC(=O)N1Cc1cccs1 (configuration not stated)	none
CCN(CC)c1ccc(NC(=O)c2ccc(Br)o2)cc1	Anthrax LT inh 13µM (no result: SmPrx2 inh)
CN1CCC[C@@H]1c1cccnc1.O=C(O)c1ccccc1O.O=C([OH2+])c1ccccc1O.O=C([OH2+])c1ccccc1O.O=C([OH2+])c1ccccc1O.[Cu]	none
Cc1cc(C(=O)CN2CC(C)OC(C)C2)c(C)n1-c1ccccc1 (configuration not stated)	AmpC nodet inh 4µM[single pt active]
CN(C)c1ccc2c(c1)OC(N)=C(C#N)C2c1cccc(F)c1 (configuration not stated)	Anthrax LT inh 6.3µM (no result: SmPrx2 inh)
CCCS(=O)(=O)NCCc1csc(-c2cccnc2)n1	none
COc1ccc2c3c([nH]c2c1)[C@H]1C[C@@H]2[C@@H](C[C@@H](O)[C@H](OC)[C@H]2C(=O)O)CN1CC3	none
COc1cc([C@H]2c3cc4c(cc3[C@@H](O[C@H]3O[C@H]5CO[C@@H](C)O[C@H]5[C@@H](O)[C@@H]3O)[C@@H]3COC(=O)[C@H]23)OCO4)cc(OC)c1O	none
Cc1cc(NS(=O)(=O)c2ccc(NC(=O)COc3ccccc3C(C)C)cc2)no1	AmpC nodet inh 4µM[single pt active]
CN1C[C@@H](CS(=O)(=O)N(C)C)C[C@H]2c3cccc4c3c(cn4C)C[C@@H]21	none
CCN1CCN(Cc2ccc(NC(=O)Nc3ccccc3Cl)cc2)CC1	AmpC nodet inh 4µM[single pt active]
C[C@@]12Cc3cnc(-c4ccccc4)nc3C[C@@H]1CC[C@@H]1[C@H]3CC[C@@](C)(O)[C@]3(C)CC[C@@H]12	none
CCOC(=O)Cn1c(=O)oc2cc(S(=O)(=O)NCCCc3ccccc3)ccc21	Anthrax LT inh inconclusive, AmpC nodet inh 0.32µM[single pt active]
Cc1cc(C)n(-c2ccc(C(=O)OCC(=O)NCc3ccco3)cc2)n1	none
O=c1cc(N2CCCC2)[nH]c(=O)n1-c1ccc(Cl)cc1	none
CCCC/C(C)=C/[C@@H](NP(=O)(c1ccccc1)c1ccccc1)c1ccccc1	Anthrax LT inh 10µM (no result: SmPrx2 inh)
N#CC1=C(N)Oc2cc(O)ccc2C1c1cccs1 (configuration not stated)	none (no result: SmPrx2 inh)
O=S(=O)(NCCNC/C=C\c1ccc(Br)cc1)c1cccc2cnccc12	Anthrax LT inh inconclusive (no result: SmPrx2 inh)
CCC(=O)Nc1c2c(nn1-c1cccc(Cl)c1)CSC2	AmpC nodet inh 4µM[single pt active]
c1ccc(CCN2CCCCCC2)nc1	none
O=C(NCCc1c[nH]c2ccccc12)c1c(Cl)nc2sccn12	AmpC nodet inh 13µM
OC[C@H](CCc1c[nH]c2ccccc12)c1c[nH]c2ccccc12	none
